Test results: PubChem BioAssay (NCATS)
Results filed as inconclusive are left out. Active and inactive are the calls of the source. Calls come from the whole dose curve; as a rule, active = well fitted activation curve with a large enough effect in the main read-out, with a control signal flat (not every such curve was filed as active); inconclusive = small, poorly fitted or top-dose-only effect, or effect the other way, or a change in a side signal; inactive = flat fitted curve, though single readings scatter.

biological target: 3',5'-cyclic-AMP phosphodiesterase 4B (Homo sapiens) (UniProt Q07343); assay: qHTS Assay for Inhibitors of PDE-IV (AID 607); conditions: HEK293 ACTOne CNG channel cells, membrane potential fluorescence; series mostly up to 22.9 µM; activation (PDE inhibition): at the top concentration; note: % of control where 0% means no effect
Method in brief: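 Cell-based read-out of cAMP via a modified cyclic nucleotide-gated channel and membrane potential dye (535/590 nm) in HEK293 cells expressing PDE4 endogenously. Compounds tested up to 22.9 uM final; 100 uM RO 20-1724 reference.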

3',5'-cyclic-AMP phosphodiesterase 4B (Homo sapiens), sequence (Q07343 whole entry, looked up): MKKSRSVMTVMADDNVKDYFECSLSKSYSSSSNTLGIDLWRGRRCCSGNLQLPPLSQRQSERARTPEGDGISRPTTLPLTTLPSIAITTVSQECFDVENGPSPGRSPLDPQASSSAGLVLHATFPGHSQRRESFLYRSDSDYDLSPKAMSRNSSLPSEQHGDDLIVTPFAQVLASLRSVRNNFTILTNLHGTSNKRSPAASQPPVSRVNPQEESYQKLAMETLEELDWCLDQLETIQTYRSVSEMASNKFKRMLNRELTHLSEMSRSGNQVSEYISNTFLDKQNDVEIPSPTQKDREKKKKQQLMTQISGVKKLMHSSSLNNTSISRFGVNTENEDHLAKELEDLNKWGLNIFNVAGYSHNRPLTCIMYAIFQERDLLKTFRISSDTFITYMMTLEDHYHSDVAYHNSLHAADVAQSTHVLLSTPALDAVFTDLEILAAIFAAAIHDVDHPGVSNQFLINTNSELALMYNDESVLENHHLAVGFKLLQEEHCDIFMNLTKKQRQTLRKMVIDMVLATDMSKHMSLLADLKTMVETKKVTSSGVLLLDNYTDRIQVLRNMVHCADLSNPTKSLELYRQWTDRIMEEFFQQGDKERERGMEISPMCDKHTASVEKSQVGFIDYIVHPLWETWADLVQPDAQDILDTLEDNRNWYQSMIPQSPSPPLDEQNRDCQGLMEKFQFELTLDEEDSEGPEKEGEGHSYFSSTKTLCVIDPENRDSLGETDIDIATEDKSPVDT

Q: With `S=C(S)N1CCCC1` as the molecule, how does the Potency read?
A: The Potency was “inactive”.

Q: Which “activation (PDE inhibition)” value does the source give for `CCCCCCC/C=C\CCCCCCCCC(=O)O` here?
A: Its value is 2.13% (inactive).

Q: How did the “activation (PDE inhibition)” value turn out when `NC(=Nc1ccccc1)NC(=O)c1nc(Cl)c(N)nc1N` was run?
A: The value was 22.9% (inactive).

Q: For `O=C(c1ccc2c(c1)OCCO2)N1CCCCC1`, which “activation (PDE inhibition)” value is on record?
A: Its value is 2.13% (inactive).

Q: How did the “activation (PDE inhibition)” value turn out when `O=C(O)C1=CC(=C(c2ccc(O)c(C(=O)O)c2)c2ccc(O)c(C(=O)O)c2)C=CC1=O` was run?
A: The value was 9.41% (inactive).

Q: For `O=c1[nH]ccc2c(O)cccc12`, which “activation (PDE inhibition)” value is on record?
A: Its value is 7.31% (inactive).

Q: Which “activation (PDE inhibition)” value does the source give for `COc1cc(/C=C(\C#N)C(=O)c2ccc(O)c(O)c2)cc(I)c1O` here?
A: Its value is 6.59% (inactive).

Q: How did the “activation (PDE inhibition)” value turn out when `Cc1nc(N=Nc2cc(S(=O)(=O)O)c3cc([N+](=O)[O-])cc(S(=O)(=O)O)c3c2)c(COP(=O)(O)O)c(C=O)c1O` was run?
A: The value was -7.25% (inactive).

Q: How did the “activation (PDE inhibition)” value turn out when `CCSC(=N)N` was run?
A: The value was -3.16% (inactive).

Q: How did the “activation (PDE inhibition)” value turn out when `COc1cc2c(CCNC(C)=O)c[nH]c2cc1O` was run?
A: The value was -1.79% (inactive).

Q: `[Li+]` was tested. Which “activation (PDE inhibition)” value did it give?
A: Its value is 5.03% (inactive).

Q: Which “activation (PDE inhibition)” value does the source give for `CCCCCC[C@@H]([C@@H](C)O)n1cnc2c(N)ncnc21` here?
A: Its value is 7.89% (inactive).

Q: With `O=c1oc(Cl)c(Cl)c2ccccc12` as the molecule, how does the “activation (PDE inhibition)” value read?
A: The value was -12.7% (inactive).

Q: `O=C(O)c1cc2cc(F)ccc2[nH]1` was tested. Which “activation (PDE inhibition)” value did it give?
A: The value was 13.2% (inactive).

Q: With `CCN(CC)CCOC(=O)c1cc(Cl)c(N)cc1OC` as the molecule, how does the “activation (PDE inhibition)” value read?
A: Its value is 10.1% (inactive).

Q: With `CN[C@H](CC(=O)O)C(=O)O` as the molecule, how does the Potency read?
A: The Potency was “inactive”.

Q: Which “activation (PDE inhibition)” value does the source give for `N=C(N)c1ccc(N)cc1` here?
A: Its value is -9.2% (inactive).

Q: Which “activation (PDE inhibition)” value does the source give for `NC(N)=[N+]1CCc2ccccc2C1` here?
A: The value was -23.3% (inactive).

Q: `C[C@H](O)C(=O)C1=Nc2c(nc(N)[nH]c2=O)NC1` was tested. Which “activation (PDE inhibition)” value did it give?
A: The value was -5.02% (inactive).

Q: Which “activation (PDE inhibition)” value does the source give for `COc1ccc2c(c1)c(CC(=O)O)c(C)n2Cc1ccc(Cl)cc1` here?
A: The value was -3.94% (inactive).

Q: For `O=c1[nH]c(=O)c2nc3ccccc3nc2[nH]1`, which “activation (PDE inhibition)” value is on record?
A: The value was 1.14% (inactive).

Q: Which “activation (PDE inhibition)” value does the source give for `N[C@@H](Cc1c[nH]c2ccccc12)C(=O)O` here?
A: Its value is 0.194% (inactive).

Q: With `CC[C@@H]1Cc2cc(O)ccc2C2=C1c1ccc(O)cc1C[C@H]2CC` as the molecule, how does the “activation (PDE inhibition)” value read?
A: Its value is 0.453% (inactive).
